According to PubChem BioAssay (Tox21):
Inconclusive results are not listed. Calls of active or inactive are those of the source. Unless noted, the call rests on the fitted dose curve; in most records, active means well fitted curve in the direction sought with a large enough effect in the repeat runs; inconclusive means weak or mixed curves; inactive means no such curve, though single readings can be large; an effect the other way counts as inactive or inconclusive.

Tests used:
[1] = qHTS assay to identify small molecule agonists of the sonic hedgehog signaling (Shh) pathway (AID 1259368; calls by dose curve; further: series mostly up to about 92 µM; nearly all actives have a fitted effect of over 15% in size)
Summary of the method: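 NIH/3T3-derived 3T3Gli1-Luc cells carrying a stably integrated Gli1 response element–firefly luciferase reporter were plated, left 4 hr at 37 C, then given compounds in DMSO for 24 hr. Luminescence was read 30 min after adding luciferase reagent.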

[2] = qHTS assay to identify small molecule antagonists of the sonic hedgehog signaling (Shh) pathway (AID 1259369; calls by dose curve; further: nearly all actives have a fitted effect of over 45% in size; further: potency means the concentration at half of the fitted maximal effect)
Summary of the method: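 NIH/3T3-derived 3T3Gli1-Luc cells with stably integrated Gli1-Luc reporter were preincubated 4hr at 37 C, then given compounds in DMSO plus Shh conditioned medium and incubated 24hr. Firefly luciferase luminescence read after 30min reagent at room temperature.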

[3] = target: Estrogen receptor beta (Homo sapiens) (UniProt Q92731); assay: qHTS assay to identify small molecule agonists of the estrogen receptor beta (ER-beta) signaling pathway (AID 1259377; active means well fitted activation curve with a large enough effect in the signal ratio in the repeat runs, not every such curve was filed as active; the % refers to the signal ratio)
Estrogen receptor beta (Homo sapiens), sequence (Q92731 whole entry, looked up): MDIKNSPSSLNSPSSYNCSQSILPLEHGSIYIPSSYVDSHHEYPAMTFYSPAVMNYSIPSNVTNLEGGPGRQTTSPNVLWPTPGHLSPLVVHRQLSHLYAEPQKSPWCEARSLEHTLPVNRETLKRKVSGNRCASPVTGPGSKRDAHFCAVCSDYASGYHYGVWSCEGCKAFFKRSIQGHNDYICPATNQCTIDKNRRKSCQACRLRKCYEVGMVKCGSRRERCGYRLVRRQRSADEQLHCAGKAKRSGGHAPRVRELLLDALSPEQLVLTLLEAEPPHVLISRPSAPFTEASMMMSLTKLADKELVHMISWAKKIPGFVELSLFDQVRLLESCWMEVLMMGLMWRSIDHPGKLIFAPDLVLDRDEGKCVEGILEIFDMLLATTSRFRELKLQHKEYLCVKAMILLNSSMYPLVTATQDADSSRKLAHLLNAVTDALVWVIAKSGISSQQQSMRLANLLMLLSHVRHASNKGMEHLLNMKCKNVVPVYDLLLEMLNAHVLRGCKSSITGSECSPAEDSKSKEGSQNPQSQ
Summary of the method: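 In HEK293T cells bearing a UAS-beta-lactamase reporter under ER-beta control, DMSO-delivered compounds were incubated for 16 hr at 37C. Activity was detected as fluorescence 2 hours after LiveBLAzer B/G FRET substrate addition.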

[4] = target: Estrogen receptor beta (Homo sapiens) (UniProt Q92731); assay: qHTS assay to identify small molecule antagonists of the estrogen receptor beta (ER-beta) signaling pathway (AID 1259378; active means well fitted inhibition curve with a large enough effect in the signal ratio in the repeat runs, not every such curve was filed as active; the % refers to the signal ratio)
Summary of the method: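 ER-beta-UAS-bla HEK293T (GripTite) cells in 2% charcoal-stripped FBS medium were preincubated 6 hr at 37C, dosed with compound, then stimulated with 1 nM E2 (final) for 16 hr; beta-lactamase reporter read by B/G FRET fluorescence after 2 hr substrate loading.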

[5] = qHTS assay to identify small molecule agonists of the androgen receptor (AR) signaling pathway in the presence of an antagonist - cell viability counter screen (AID 1259379); further: nearly all actives have a fitted effect of over 25% in size; further: potency means the concentration at half of the fitted maximal effect;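 on activity change, negative = cytotoxicity: MDA-kb2 human breast cancer cells carrying an MMTV luciferase reporter; series mostly up to about 92 µM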
Summary of the method: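 MDA-kb2 human breast carcinoma cells (stable MMTV-luciferase, AR/GR responsive) were seeded 3,000 cells/well, pre-incubated 5 hr at 37C without CO2, then given 3.0uM nilutamide and compounds at 15 concentrations for 16 hr. Viability was read by CellTiter-Fluor fluorescence.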

[6] = qHTS assay to identify small molecule agonists of the estrogen receptor beta (ER-beta) signaling pathway - cell viability counter screen (AID 1259380); further: nearly all actives have a fitted effect of over 30% in size
Summary of the method: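 ER-beta-UAS-bla HEK293T cells in medium with 2% charcoal-stripped FBS were preincubated 6 hr at 37C, dosed with compound in DMSO for 16 hr, then after the bla read, CellTiter-Glo was added for 30 min at room temperature; luminescence recorded.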

[7] = qHTS assay to identify small molecule agonists of the estrogen receptor alpha (ER-alpha) signaling pathway in the presence of an antagonist - cell viability counter screen (AID 1259386);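 further: cells exposed to compounds for 22 h at 37 °C before the viability read; nearly all actives have a fitted effect of over 30% in size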; further: potency means the concentration at half of the fitted maximal effect; on activity change, negative = cytotoxicity: series mostly up to about 92 µM
Summary of the method: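 VM7Luc4E2 cells (endogenous full-length ER-alpha, 4×ERE-luciferase) were held 5 days in phenol red-free medium with 10% charcoal-stripped FBS, plated, then given 10.0nM ICI-182,780 and compounds at 15 concentrations for 22hr at 37C; viability read by CellTiter-Fluor fluorescence.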

[8] = target: Progesterone receptor (Homo sapiens) (UniProt P06401); assay: qHTS assay to identify small molecule antagonists of the progesterone receptor (PR) signaling pathway (AID 1346795; active means well fitted inhibition curve with a large enough effect in the signal ratio in the repeat runs, not every such curve was filed as active; the % refers to the signal ratio; further: potency means the concentration at half of the fitted maximal effect)
Progesterone receptor (Homo sapiens), sequence (P06401 whole entry, looked up): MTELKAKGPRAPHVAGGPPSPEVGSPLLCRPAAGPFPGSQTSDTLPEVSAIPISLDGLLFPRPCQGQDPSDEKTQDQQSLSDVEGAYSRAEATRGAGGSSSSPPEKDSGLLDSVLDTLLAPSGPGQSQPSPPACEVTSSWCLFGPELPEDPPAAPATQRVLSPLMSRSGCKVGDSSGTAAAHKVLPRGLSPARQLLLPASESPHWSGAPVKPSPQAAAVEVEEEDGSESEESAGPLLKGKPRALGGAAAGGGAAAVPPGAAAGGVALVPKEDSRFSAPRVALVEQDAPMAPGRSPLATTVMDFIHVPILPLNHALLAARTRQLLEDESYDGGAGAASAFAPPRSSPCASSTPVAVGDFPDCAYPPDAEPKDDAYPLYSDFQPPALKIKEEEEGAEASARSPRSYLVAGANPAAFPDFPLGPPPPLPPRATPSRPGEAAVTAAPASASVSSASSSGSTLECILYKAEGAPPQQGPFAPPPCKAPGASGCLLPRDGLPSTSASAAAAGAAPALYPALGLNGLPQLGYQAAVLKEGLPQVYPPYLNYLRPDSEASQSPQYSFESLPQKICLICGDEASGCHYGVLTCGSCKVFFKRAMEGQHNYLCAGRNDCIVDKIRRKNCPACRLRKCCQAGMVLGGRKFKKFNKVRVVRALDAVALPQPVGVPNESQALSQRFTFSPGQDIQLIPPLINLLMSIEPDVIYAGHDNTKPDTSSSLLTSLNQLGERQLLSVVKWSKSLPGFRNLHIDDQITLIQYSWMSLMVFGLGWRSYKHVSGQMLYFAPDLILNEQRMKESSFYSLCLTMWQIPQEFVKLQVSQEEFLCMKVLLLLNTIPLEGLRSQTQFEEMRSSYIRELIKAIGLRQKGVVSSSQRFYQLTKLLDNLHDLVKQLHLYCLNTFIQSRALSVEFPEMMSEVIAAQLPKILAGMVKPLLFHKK
Summary of the method: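 Inhibition of R5020-induced (1 nM final) beta-lactamase reporter signal in PR-UAS-bla HEK293T cells was scored by FRET fluorescence after overnight (16 hr) compound treatment.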

[9] = qHTS assay to identify small molecule antagonists of the progesterone receptor (PR) signaling pathway - cell viability counter screen (AID 1346798); further: series mostly up to about 92 µM; nearly all actives have a fitted effect of over 50% in size
Summary of the method: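 ATP content as viability readout: CellTiter-Glo luminescence, 30 min room temperature, in PR-UAS-bla HEK293T cells after 16 hr compound/R5020 treatment at 37C and 5% CO2.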

[10] = qHTS assay to identify small molecule agonists of the progesterone receptor (PR) signaling pathway - cell viability counter screen (AID 1346799; calls by dose curve; further: nearly all actives have a fitted effect of over 45% in size)
Summary of the method: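 Cytotoxicity in PR-bla HEK293T cells: 16 h compound, 37C; CellTiter-Glo added post-FRET read; luminescence after 30 min RT.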

[11] = qHTS assay to identify small molecule antagonists of the TGF-beta/Smad signaling pathway - cell viability counter screen (AID 1346824); further: nearly all actives have a fitted effect of over 50% in size
Summary of the method: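 SBE-bla HEK 293T cells were plated overnight at 37 C, then given compounds in DMSO plus TGF-beta1 (added as 0.25 ng/mL solution) for 5 hr. After the bla read, CellTiter-Glo was added to the same wells and luminescence read after 30 min at room temperature.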

[12] = qHTS assay to identify small molecule agonists of the TGF-beta/Smad signaling pathway - cell viability counter screen (AID 1346829); further: top concentration of the series differs between compounds; nearly all actives have a fitted effect of over 45% in size
Summary of the method: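 SBE-bla HEK 293T cells plated overnight, compound exposure 5 hr at 37 C. Viability read in the same wells by CellTiter-Glo luminescence after 30 min at room temperature, following the beta-lactamase read.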

[13] = qHTS assay to identify small molecule agonists of the TGF-beta/Smad signaling pathway (AID 1346859; active means well fitted activation curve with a large enough effect in the signal ratio in the repeat runs, not every such curve was filed as active; the % refers to the signal ratio; further: series mostly up to about 77 µM)
Summary of the method: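 Stable Smad binding element-beta-lactamase HEK 293T cells; 5 hr compound exposure at 37 C under 5% CO2; 2 hr room-temperature substrate step; fluorescence excited at 405 nm, collected at 460 nm and 530 nm.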

[14] = qHTS assay to identify small molecule antagonists of the estrogen receptor beta (ER-beta) signaling pathway - cell viability counter screen (AID 1259382); further: series mostly up to about 92 µM; nearly all actives have a fitted effect of over 55% in size
Summary of the method: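 ER-beta-UAS-bla HEK293T cells (2,000/well, 2% charcoal-stripped FBS) were pre-incubated 6 hr at 37C, then given compound plus 1nM final 17-beta-estradiol for 16 hr. Viability was read in the same wells by CellTiter-Glo luminescence after 30 min at room temperature.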

[15] = target: Thyrotropin receptor (Homo sapiens) (UniProt P16473); assay: qHTS assay to identify small molecule antagonists of the thyroid stimulating hormone receptor (TSHR) signaling pathway (AID 1259385; calls by dose curve; further: nearly all actives have a fitted effect of over 20% in size)
Thyrotropin receptor (Homo sapiens), sequence (P16473 whole entry, looked up): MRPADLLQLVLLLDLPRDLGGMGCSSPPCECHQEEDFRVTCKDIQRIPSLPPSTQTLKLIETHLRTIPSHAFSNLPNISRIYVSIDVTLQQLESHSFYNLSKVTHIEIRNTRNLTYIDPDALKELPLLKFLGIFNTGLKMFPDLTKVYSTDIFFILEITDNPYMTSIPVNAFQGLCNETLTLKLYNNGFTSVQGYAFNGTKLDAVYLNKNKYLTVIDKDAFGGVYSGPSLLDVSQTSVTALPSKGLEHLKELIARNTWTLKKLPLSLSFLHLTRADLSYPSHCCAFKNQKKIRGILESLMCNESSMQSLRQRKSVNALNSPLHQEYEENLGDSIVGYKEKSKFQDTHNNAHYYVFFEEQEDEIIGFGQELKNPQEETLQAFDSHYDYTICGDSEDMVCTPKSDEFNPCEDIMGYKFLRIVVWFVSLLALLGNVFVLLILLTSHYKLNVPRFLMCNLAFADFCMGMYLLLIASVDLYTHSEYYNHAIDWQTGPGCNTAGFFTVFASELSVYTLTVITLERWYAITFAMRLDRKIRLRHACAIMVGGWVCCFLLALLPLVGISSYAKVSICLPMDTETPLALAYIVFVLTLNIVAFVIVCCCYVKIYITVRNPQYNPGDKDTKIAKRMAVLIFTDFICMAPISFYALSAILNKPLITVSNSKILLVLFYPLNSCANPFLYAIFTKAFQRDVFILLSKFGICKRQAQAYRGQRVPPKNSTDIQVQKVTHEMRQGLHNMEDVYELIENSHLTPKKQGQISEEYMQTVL
Summary of the method: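 TSHR-HEK293 cells were plated and held 18 h at 37C/5% CO2, then given compound plus Ro20-1724 and stimulated with TSH at 1.5 ng/mL final. After 30 min at room temperature, cAMP was detected with cAMP-d2/anti-cAMP-cryptate (1 h) by fluorescence.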

[16] = target: Progesterone receptor (Homo sapiens) (UniProt P06401); assay: qHTS assay to identify small molecule agonists of the progesterone receptor (PR) signaling pathway (AID 1346784; calls by dose curve; further: nearly all actives have a fitted effect of over 30% in size)
Summary of the method: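 Using charcoal-stripped serum (2%) to limit endogenous steroids, PR-UAS-bla HEK 293T cells received compounds for 16 hr at 37C after 6 hr plating; beta-lactamase FRET fluorescence was recorded following 2 hr substrate loading at room temperature.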

[17] = target: Thyrotropin-releasing hormone receptor (Homo sapiens) (UniProt P34981); assay: qHTS assay to identify small molecule antagonists of the thyrotropin-releasing hormone receptor (TRHR) signaling pathway (AID 1346877; active means well fitted inhibition curve with a large enough effect in the repeat runs, not every such curve was filed as active; further: series mostly up to about 51 µM)
Thyrotropin-releasing hormone receptor (Homo sapiens), sequence (P34981 whole entry, looked up): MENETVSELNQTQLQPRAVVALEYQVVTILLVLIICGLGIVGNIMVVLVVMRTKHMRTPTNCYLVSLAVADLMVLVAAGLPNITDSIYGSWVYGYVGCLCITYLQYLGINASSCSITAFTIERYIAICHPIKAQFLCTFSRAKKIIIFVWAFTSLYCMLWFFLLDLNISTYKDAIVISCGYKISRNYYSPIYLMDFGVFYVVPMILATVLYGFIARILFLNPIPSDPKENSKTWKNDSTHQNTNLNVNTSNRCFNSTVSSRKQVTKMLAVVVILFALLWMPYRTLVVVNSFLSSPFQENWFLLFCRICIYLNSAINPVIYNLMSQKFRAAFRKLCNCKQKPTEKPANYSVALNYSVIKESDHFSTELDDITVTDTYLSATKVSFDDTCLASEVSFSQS
Summary of the method: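 TRHR-expressing HEK293 cells were seeded, cultured 18 h at 37 °C, then loaded with calcium dye for 2 h. Compounds were pre-incubated 5 min at room temperature before 1 nM TRH (final) was added, and kinetic fluorescence was recorded for 3 min.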

[18] = target: Estrogen receptor (Homo sapiens) (UniProt P03372); assay: qHTS assay to identify small molecule agonists of the estrogen receptor alpha (ER-alpha) signaling pathway in the presence of an antagonist (AID 1259383; calls by dose curve; further: top concentration of the series differs between compounds; nearly all actives have a fitted effect of over 15% in size)
Estrogen receptor (Homo sapiens), sequence (P03372 whole entry, looked up): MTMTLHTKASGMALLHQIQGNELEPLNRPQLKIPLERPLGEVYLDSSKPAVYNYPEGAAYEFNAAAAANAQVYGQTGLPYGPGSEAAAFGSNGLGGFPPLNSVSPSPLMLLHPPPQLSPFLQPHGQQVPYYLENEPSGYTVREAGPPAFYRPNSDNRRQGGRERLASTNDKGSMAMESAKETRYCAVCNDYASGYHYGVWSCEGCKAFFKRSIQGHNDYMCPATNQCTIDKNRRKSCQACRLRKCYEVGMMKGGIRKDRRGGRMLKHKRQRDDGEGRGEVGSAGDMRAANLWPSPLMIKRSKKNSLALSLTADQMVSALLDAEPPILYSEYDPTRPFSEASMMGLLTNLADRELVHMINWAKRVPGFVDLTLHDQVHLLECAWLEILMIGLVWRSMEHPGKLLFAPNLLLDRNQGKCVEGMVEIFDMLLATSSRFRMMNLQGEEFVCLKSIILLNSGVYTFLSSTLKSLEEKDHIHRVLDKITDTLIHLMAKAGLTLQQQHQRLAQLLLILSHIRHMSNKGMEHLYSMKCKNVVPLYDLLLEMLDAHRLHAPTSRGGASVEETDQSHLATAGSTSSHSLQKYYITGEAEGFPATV
Summary of the method: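 VM7Luc4E2 cells (endogenous full-length ER-alpha, 4×ERE-luciferase) were precultured 5 days in phenol red-free medium with 10% charcoal-stripped FBS, given 10.0nM ICI-182,780 (final), then treated with compounds at 15 concentrations for 22hr at 37C; luminescence read with ONE-Glo.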

[19] = qHTS assay to identify small molecule agonists or antagonists of the thyroid stimulating hormone receptor (TSHR) signaling pathway - wild type cell line counter screen (AID 1259384; calls by dose curve)
Summary of the method: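 Wild-type HEK293 cells were plated 18 h at 37 C/5% CO2, pin-dosed with compound plus Ro20-1724 medium, held 30 min at room temperature, then given cAMP-d2 and anti-cAMP-cryptate; fluorescence was read after 1 h. Fifteen concentrations, triplicate.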
On the % scale 0 is the no-effect control and ±100 the full control effect.

C/C=C(\C)C(=O)OCCC(C)CCC=C(C)C (stereo not drawn)
inactive: Potency [1] | Potency [2] | Potency [3] | Potency [4] | Potency [5] | Potency [6] | Potency [7] | Potency [8] | Potency [9] | Potency [10] | outcome [11] | outcome [12] | outcome [13]

C[N+]1(C)CCC(=C(c2ccccc2)c2ccccc2)CC1
inactive: Potency [1] | Potency [2] | Potency [3] | Potency [4] | Potency [5] | Potency [6] | Potency [14] | Potency [15] | Potency [7] | Potency [16] | Potency [8] | Potency [9] | Potency [10] | outcome [11] | outcome [12] | outcome [13] | outcome [17]

[O]=[Bi]
inactive: activity change [1] -0.104% [at 8.39 µM, active compounds read high] | activation [3] 4.87% [at 8.39 µM] | activity, negative = inhibition [4] 1.25% [at 8.39 µM] | activity change, negative = cytotoxicity [5] 2.01% [at 8.39 µM] | activity change, negative = cytotoxicity [6] 4.86% [at 8.39 µM] | activity change, negative = cytotoxicity [14] -2.24% [at 8.39 µM] | activation [18] 0.802% [at 8.39 µM] | activity change, negative = cytotoxicity [7] -3.93% [at 8.39 µM] | activation [16] 4.47% [at 8.39 µM] | activity change, negative = cytotoxicity [10] 0% [at 8.39 µM] | viability change, negative = cytotoxic [11] -10.5% [at 6.97 µM] | activity change, negative = cytotoxicity [12] -9.02% [at 6.97 µM] | activation [13] 2.8% [at 6.97 µM]
active: Potency [2] 1.67 µM

CCC(C)=O
inactive: Potency [1] | Potency [2] | Potency [3] | Potency [4] | Potency [5] | Potency [6] | Potency [14] | Potency [9] | Potency [10] | outcome [11] | outcome [12] | outcome [13]

CO[C@H]1O[C@H](CO)[C@@H](O)[C@H](O)[C@H]1O
inactive: Potency [1] | Potency [2] | Potency [3] | Potency [4] | Potency [5] | Potency [6] | outcome [19] | Potency [15] | Potency [7] | Potency [16] | Potency [8] | Potency [9] | Potency [10] | outcome [11] | outcome [12] | outcome [13] | outcome [17]

c1cc[c]([Bi]([c]2ccccc2)[c]2ccccc2)cc1
inactive: Potency [1] | Potency [3] | Potency [5] | Potency [6] | Potency [14] | Potency [18] | outcome [19] | Potency [15] | Potency [7] | outcome [11] | outcome [12] | outcome [13]
active: Potency [2] 13.7 µM

CCc1nn(CCCN2CCN(c3cccc(Cl)c3)CC2)c(=O)n1CCOc1ccccc1
active: Potency [2] 15 µM | Potency [5] 29.8 µM | Potency [7] 29.8 µM | Potency [8] 26.6 µM
inactive: Potency [1] | Potency [3] | Potency [18] | outcome [19] | Potency [16] | outcome [11] | outcome [13] | outcome [17]
